Laboratory results reported in ChEMBL document CHEMBL3988442, “University of Dundee, Small-Polar-MMV Screening Library” (2021).

molecular target: Shiga toxin 2 (Escherichia coli O157:H7) (UniProt P09385+P09386); test: E. coli 0.157:H7 Shiga Toxin SOP - stx2 screening assay; assay type: functional; design: scale not given: direction of the effect not stated beside the values; conditions: 30 µM

Row | Compound | Percent Effect
1 | Cc1nc(CN(C)C2CCCN(c3cccnn3)C2)no1 (configuration not stated) | -10.7%
2 | CC(Cn1cccn1)NC(=O)NCc1ccccn1 (configuration not stated) | -30.2%
3 | CCc1cnc(CNc2ccc(C(=O)N3CCCC(C)C3)cc2C)o1 (configuration not stated) | 21.6%
4 | Cc1csc(CNC(=O)NCCc2ccc3c(c2)OCCO3)n1 | -15.4%
5 | O=C(NCCc1ccccc1)C1CCC(Cn2cnnn2)CC1 (configuration not stated) | -20.1%
6 | CC(C)N1CCC(N2CCN(C3CCC3)CC2CCO)CC1 (configuration not stated) | -0.0599%
7 | CCc1csc(C2CCCN(C(=O)C3=NN(CC)C(=O)CC3)C2)n1 (configuration not stated) | -21.6%
